PG9 Ab binder: small molecules binding HIV-1 gp120 antibody PG9; inhibition, % at 6.7 µM; AID 624416; TR-FRET gp120-PG9 antibody binding; hit rate 0.43% among 360,000; in the data active = inhibition above about 8.5%
GAA850 FXN act: frataxin GAA850 promoter activation. HEK293 lucGAA850 FXN promoter luciferase reporter, 24 h; percent of 10 µM SAHA response. activation, % at 6 µM. hit rate 0.56% among 360,000. AID 540364;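 active = activation above the average of all compounds screened plus 3 SD, cutoff fixed separately per campaign, cut at about 7.5% in these data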;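 also: 0% = DMSO wells and 100% = 10 µM SAHA wells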
HSF1 inhib: HSF1 inhibition. activity change, negative = inhibition, % at 7.5 µM (by protocol). AID 2098. NIH3T3-HGL HSE-luciferase, MG132-induced, luminescence 8 h; hits give low values. hit rate 0.77% among 300,000;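 active = more than half of replicate wells show activity change below -50%, luminescence cut by over half; inconclusive = some wells, but at most half, below -50%; inactive = no replicate well below -50%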;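 also: luciferase reports HSF-1 transcriptional activity via heat shock element; 0% = median of DMSO wells and -100% = zero luminescence signal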
AI-2 QS modul: modulators of Vibrio harveyi AI-2 quorum sensing system; hit rate 0.4% among 300,000; activity change, % at 7.5 µM; Vibrio harveyi JMH597 AI-2 luminescence/OD600 ratio, 9 h; hits give low values; strain lacks LuxN and CqsS sensors; 0 = neutral-control median; AID 2094; in the data active = activity change below about -75%, passing the limit was not always enough; inconclusive = no clear call, values can overlap the other calls;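 also: luminescence divided by OD600 gain over 9 h not by final OD600 alone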
HSP90 inh: inhibitors of HSP90 luciferase refolding in rabbit reticulocyte lysate | inhibition, % at 5.6 µM | AID 1789 | luciferase refolding luminescence, 3 h | hit rate 0.91% among 290,000;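 active = inhibition above the screen-wide mean plus 3 SD, computed separately per campaign, cut at about 16% in these data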;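 also: 0% = DMSO wells and 100% = 60 µM geldanamycin wells; inhibitors lower the luminescence because luciferase stays unfolded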
SMARCA2 activ: increases SMARCA2 function in MMTV reporter cells; MG213 cells, MMTV-luciferase reporter, dexamethasone, overnight; activation, % at 9.1 µM; hit rate 1% among 370,000; in the data active = activation above about 7.8%;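 also: 0% = vehicle wells and 100% = reference activator wells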
HSP90 confirm: confirmation of HSP90 inhibitors. shares compounds with HSP90 inh. rabbit reticulocyte lysate, luciferase refolding luminescence, 3 h. inhibition, % at 5.9 µM. hit rate 64% among 2,300; in the data active = inhibition above about 18%;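 also: 0% = vehicle wells and 100% = reference inhibitor wells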
luciferase ctr: firefly luciferase inhibition, HSP90 counter-screen | inhibition, % at 5.9 µM | shares compounds with HSP90 inh | purified native firefly luciferase, luminescence | hit rate 48% among 2,300;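 active = inhibition above the mean inhibition of all tested sample wells plus 3 SD, cut at about 10% in these data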;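 also: 0% = DMSO with luciferase and 100% = wells lacking luciferase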
Target sequence (P08659 whole entry, looked up): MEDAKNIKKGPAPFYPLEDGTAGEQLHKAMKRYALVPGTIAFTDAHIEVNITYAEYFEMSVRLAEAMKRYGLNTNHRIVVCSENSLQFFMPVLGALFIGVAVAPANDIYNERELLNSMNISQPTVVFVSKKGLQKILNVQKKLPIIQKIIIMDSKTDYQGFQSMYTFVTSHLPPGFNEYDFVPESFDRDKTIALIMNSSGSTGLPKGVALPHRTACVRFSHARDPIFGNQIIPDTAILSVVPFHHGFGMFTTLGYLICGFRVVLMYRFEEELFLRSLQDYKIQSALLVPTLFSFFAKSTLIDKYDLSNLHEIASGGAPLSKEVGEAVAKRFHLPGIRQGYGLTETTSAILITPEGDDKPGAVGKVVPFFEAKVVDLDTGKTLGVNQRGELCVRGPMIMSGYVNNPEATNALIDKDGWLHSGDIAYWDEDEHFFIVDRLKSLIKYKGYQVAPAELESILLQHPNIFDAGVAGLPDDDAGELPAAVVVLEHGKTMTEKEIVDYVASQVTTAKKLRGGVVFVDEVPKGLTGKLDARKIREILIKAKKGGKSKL
An asterisk follows results filed as active; ? = inconclusive; nt = no result given. A selection: hits, their analogues and other compounds. The true share with any hit is near 3.4%.

SMILES	PG9 Ab binder	GAA850 FXN act	HSF1 inhib	AI-2 QS modul	HSP90 inh	SMARCA2 activ	HSP90 confirm	luciferase ctr
CCOC(=O)c1sc(NC(=O)Nc2ccccc2F)nc1C	1.9	-10.5	-73.8*	38.5	37.3*	-1.5	75.7*	70.8*
Cc1cccc(C(=O)NCC(=O)NCCCSc2ccccc2)c1	3.0	3.5	5.2	37.8	nt	-0.8	nt	nt
Nc1ccc(S(=O)(=O)NN=CC=Cc2ccccc2[N+](=O)[O-])cc1	-2.7	-1.6	nt	nt	nt	5.0	nt	nt
Cc1[nH]n(-c2ccccc2)c(=O)c1N=Nc1ccc(Cl)cc1	0.3	0.1	0.5	18.2	8.3	1.0	nt	nt
C[C@@H]1ON(C)[C@H]2C[C@H]3c4[nH]c5cccc(-c6ccc7c(c6)OCO7)c5c4CCN3C(=O)[C@@H]12	0.3	nt	nt	nt	nt	2.8	nt	nt
CCc1ccc(S(=O)(=O)/N=C2\C=C(NS(=O)(=O)c3ccccc3)C(=O)c3ccccc32)cc1	0.3	3.1	2.7	18.3	2.0	-2.7	nt	nt
N/C(=N\OC(=O)/C=C/c1ccccc1Cl)c1ccccn1	-1.5	0.5	-9.5	10.4	28.4*	3.3	55.2*	56.9*
O=C(NCc1ccccc1)N1CCN(Cc2nc3ccccc3c(=O)[nH]2)CC1	nt	nt	nt	nt	nt	-0.1	nt	nt
O=C1/C(=C\c2ccccc2)CCc2c1[nH]c1ccccc21	-0.5	-2.6	59.0	2.3	-4.4	2.2	nt	nt
Cc1cc(NC(=O)Nc2ccc(F)c(Cl)c2)no1	1.6	1.0	-4.9	7.6	0.7	2.2	nt	nt
O=C(Nc1nnc(-c2ccc(F)cc2)s1)c1ccco1	-1.2	2.0	7.8	19.0	50.5*	2.2	-3.6	-14.0
Cc1cc(C)c(C(=O)COC(=O)c2ccc(NC(=O)CC#N)cc2)cc1C	-0.4	0.6	7.4	32.0	3.1	-0.4	nt	nt
COc1ccc([C@H]2OC(=O)C[C@H]2C(=O)N2CCCCC2)cc1OC	nt	nt	nt	nt	nt	-6.1	nt	nt
CCOC(=O)N[C@H](C(=O)N1CCC[C@H]1C(=O)NCCc1ccccc1Cl)C1CCCCC1	-3.4	nt	nt	nt	nt	0.0	nt	nt
COc1ccc(-c2nc3ccccc3s2)cc1O	1.9	-4.1	18.8	10.9	37.7*	-4.3	77.7*	71.7*
CCOC(=O)N1CCC(NC(=O)c2cc3sccc3n2CC)CC1	-0.7	1.0	0.4	-6.2	-4.0	-1.5	nt	nt
O=C(Nc1ccc(F)cc1F)c1ccc2c(c1)OCCO2	-1.5	1.7	17.7	7.3	23.1*	1.2	32.0*	11.7*
O=C1NC(=O)C2C3C=CC(C12)C1C(=O)NC(=O)C31 (stereo not drawn)	-0.2	nt	nt	nt	nt	-6.9	nt	nt
CC(C)CC1C(=O)N(Cc2cn(CCC3OCCCO3)nn2)CCS(=O)(=O)N1Cc1ccc(-c2ccc(Cl)c(Cl)c2)cc1 (stereo not drawn)	-1.9	-1.8	nt	nt	nt	-3.0	nt	nt
COC(=O)c1cc2c(c3c4cc(C)ccc4n(S(=O)(=O)c4ccc(C)cc4)c13)C(=O)N(Cc1ccccc1OC)C2	-1.1	nt	nt	nt	nt	-6.4	nt	nt
CCOC(=O)c1c(-c2ccc(C)o2)csc1NC(=S)NC(=O)c1ccccc1Br	-1.3	2.8	82.4	19.2	21.3*	1.9	5.5	-5.7
CCCCN=C1NN=C(c2ccc3c(c2)OCCO3)CS1	-1.1	1.1	-36.9	4.7	51.6*	0.6	42.3*	35.0*
Cc1ccc(NC(=S)c2nc3ccccc3s2)cc1	-1.0	-5.2	-64.6*	9.4	23.1*	-0.6	42.1*	26.2*
CCOC(=O)c1c(C)[nH]c(C)c1C(=O)CSc1nc2ccccc2n1CCC#N	0.4	-1.3	-4.8	14.6	-7.4	-3.5	nt	nt
COc1ccc(OC)c(N/C=C/C(=O)c2ccccc2)c1	-0.1	-8.9	-42.8	11.2	70.3*	-3.0	92.2*	84.5*
SMILES	PG9 Ab binder	GAA850 FXN act	HSF1 inhib	AI-2 QS modul	HSP90 inh	SMARCA2 activ	HSP90 confirm	luciferase ctr
COc1ccc(C(=O)Nc2ccc3[nH]ncc3c2)cc1	-2.3	2.7	8.3	13.6	14.1	5.1	nt	nt
C/C(=N/NC(=O)CN1CCN(Cc2ccccc2Cl)CC1)c1cccc(O)c1	nt	nt	nt	nt	nt	-4.0	nt	nt
CC1=NN(c2ccccc2)C(=O)/C1=C\N(O)c1ccccc1	-3.3	1.8	8.9	20.6	41.0*	3.1	79.7*	-17.4
O=C1C=CC(=O)N1c1ccc2c(c1)Cc1cc(F)ccc1-2	2.8	-0.6	nt	nt	nt	-0.4	nt	nt
CC(C)c1ccc(-c2nc3ccccc3s2)cc1	-0.4	-18.1	-90.7*	16.0	83.5*	-11.2	97.6*	94.1*
Cn1c(=N)n(CC(=O)c2ccccc2)c2ccccc21	0.6	0.4	-1.9	45.4	28.7*	1.1	5.6	-0.4
Cc1ccccc1NC1=C/C(=N\S(=O)(=O)c2ccc(C(=O)O)cc2)c2ccccc2C1=O	-6.2	0.2	-9.0	99.6	97.9*	-6.8	95.6*	-11.3
c1coc(CNc2nc(-c3ccncc3)cs2)c1	1.9	4.4	6.4	10.3	0.1	2.2	nt	nt
COc1ccc2c(c1)c(/C=N/Nc1ccc(C(=O)O)cc1)c(C)n2C	-7.4	0.1	-40.1	-4.3	30.4*	2.5	41.1*	34.6*
CC(C)(C)C(=O)Nc1cc2nn(-c3ccccc3)nc2cc1Cl	0.8	-15.2	nt	nt	79.7*	-8.4	85.4*	85.0*
CCC(=O)Nc1cccc(-c2ccc(N3CCCCC3)nn2)c1	-2.5	-0.1	23.1	7.6	24.5*	5.8	47.3*	15.0*
COc1cccc(NC(=O)c2ccc3c(c2)OCO3)c1	-0.4	5.5	17.7	nt	29.2*	4.2	20.0*	4.4
CC(=O)c1c(C)[nH]c(C(=O)Nc2cc(C)cc(C)c2)c1C	nt	5.6	17.1	26.3	0.8	nt	nt	nt
CCOC(=O)c1csc(NC(=O)c2ccc3c(c2)OCCO3)n1	nt	6.1	15.9	-1.5	57.2*	nt	84.1*	-11.7
COC(=O)c1ccc(-n2c(C)cc(-c3csc(NC(=O)c4ccc(S(=O)(=O)N(C)C)cc4)n3)c2C)cc1	-0.6	1.1	-13.1	17.8	25.4*	-1.9	24.4*	-9.4
O=S1(=O)N[C@@H](Cc2ccccc2)COc2cccc(N3CCCC3)c21	-1.7	nt	nt	nt	nt	-1.4	nt	nt
CC(C)(C)n1ncc2c(=O)n(CC(=O)c3ccccc3)cnc21	-2.2	-0.6	17.1	28.5	-3.8	3.8	nt	nt
CCOC(=O)[C@@]12CCCC=C1N(CCc1ccc(Cl)cc1)C(=O)[C@H]2CC(=O)N1CCOCC1	nt	nt	nt	nt	nt	-3.7	nt	nt
CCC/C=N/Nc1nc2ccccc2s1	-2.7	2.0	14.5	9.9	19.8*	-0.9	10.9	1.6
COc1cc(-c2nc3ccccc3s2)ccc1O	0.6	4.5	21.4	0.7	2.6	2.7	nt	nt
c1ccc2nc(-c3nc4ccccc4o3)ccc2c1	-3.4	-4.5	-14.2	8.0	32.3*	-1.2	81.1*	76.2*

Screening data (PubChem)
